Measured values: PubChem BioAssay
Activity calls are given as the source filed them.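 Rule for the calls: active = compounds whose cell count with miR-34 switched on is under 0.7 times the count with it off; inactive = the rest.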

assay: sensitizers of A549 cells to miR-34 induction, primary screen, imaging, A549 dox-inducible miR-34, nuclei and caspase counts (AID 1347080); details: A549 miR-34 inducible, Hoechst nuclei count, 48 h; stronger effect = lower value; cell number ratio, induced over uninduced; note: test concentration not given here

| Compound | fold change |
| --- | --- |
| O=C(O)CCC(C(=O)O)N1C(=O)c2ccccc2C1=O (configuration not stated) | 1.05 (inactive) |
| Nc1ncnc2c1nc(Br)n2C1OC2COP(=O)(O)O[C@@H]2C1O (some centres not stated) | 0.962 (inactive) |
| Nc1nc(Nc2ccccc2)nc2c1ncn2[C@@H]1O[C@H](CO)[C@H](O)C1O (some centres not stated) | 0.974 (inactive) |
| COc1ccc(NC(=O)/C=C/c2ccc(Cl)cc2)cc1 | 1.13 (inactive) |
| C=CCn1c(=O)c2c(nc(-c3ccc(S(=O)(=O)O)cc3)n2C)n(C)c1=O | 1.02 (inactive) |
| N[C@H](CO)C(=O)O | 0.97 (inactive) |
| N#Cc1cc([N+](=O)[O-])c2sc(C(N)=O)[n+]([O-])c2c1 | 1.08 (inactive) |

same assay, conditions: A549 miR-34 inducible, Hoechst nuclei count, 48 h; measured here: relative caspase fold change +Dox/-Dox

| Compound | fold change |
| --- | --- |
| CCCC(=O)NCCc1c2n(c3ccc(OC)cc13)CCCc1ccccc1-2 | 0.293 |
| Cn1ccnc1 | 0.769 |
| Nn1nnc2ccccc21 | 1.77 |
| CCCn1c(=O)c2[nH]c(-c3ccc(S(=O)(=O)O)cc3)nc2n(CCC)c1=O | 2.81 |
| C[C@H](O)C(=O)C1=Nc2c(nc(N)[nH]c2=O)NC1 | 1.64 |
| NC1(C(=O)O)CCc2cc(C(=O)O)ccc21 (configuration not stated) | 1.76 |
| Nc1nc(Cl)nc2c1ncn2[C@@H]1O[C@H](CO)[C@H](O)C1O (some centres not stated) | 1.14 |
| N[C@H](C(=O)O)[C@H](O)C(=O)O | 1.57 |
| C=C1C(=O)O[C@@H]2[C@H]3O[C@]3(C)CCC=C(C)CC[C@@H]12 | 1.06 |
| C[C@@H]1C(=O)NC2=Nc3cccc(Cl)c3CN21 | 1.63 |
| CCNC(=O)[C@H]1O[C@@H](n2cnc3c(N)nc(NCCc4ccc(CCC(=O)O)cc4)nc32)C(O)[C@H]1O (some centres not stated) | 1.23 |
| Cc1nc(N=Nc2ccc(S(=O)(=O)O)cc2S(=O)(=O)O)c(COP(=O)(O)O)c(C=O)c1O | 1.49 |
| O=C(Nc1cccc(C(=O)Nc2ccc(S(=O)(=O)O)c3cc(S(=O)(=O)O)cc(S(=O)(=O)O)c23)c1)Nc1cccc(C(=O)Nc2ccc(S(=O)(=O)O)c3cc(S(=O)(=O)O)cc(S(=O)(=O)O)c23)c1 | 0.567 |
| Nc1nc2[nH]c(=O)cnc2c(=O)[nH]1 | 0.997 |
| O=[N+]([O-])c1ccc(CNc2nc(NCc3cccc(C(F)(F)F)c3)nc3nc[nH]c23)cc1 | 2.13 |
| N[C@@H](Cc1cnc[nH]1)C(=O)O | 1.08 |
| CC1(C)CCC(NC(=O)[C@@H](N)CCC(=O)O)CC1 | 1.15 |
| C#CC(N)CCC(=O)O (configuration not stated) | 2.03 |
| C=CCN1CCc2c(cc(O)c(O)c2Br)[C@@H](c2ccccc2)C1 | 2.06 |
| N=C(N)c1ccc(N)cc1 | 2.25 |

| Compound | fold change |
| --- | --- |
| O=C1C2C=CC=CC2=NC(=S)N1CCN1CCC(=C(c2ccc(F)cc2)c2ccc(F)cc2)CC1 (configuration not stated) | 1.03 |
| N.N.O=C(O)C1(C(=O)O)CCC1.[Pt+2] | 1.42 |
| [Li+] | 0.586 |
| COc1cc2c(CCNC(C)=O)c[nH]c2cc1O | 1.6 |
| OC1(c2ccc(Cl)cc2)CCN(Cc2c[nH]c3ccccc23)CC1 | 1.16 |
| N=C(N)c1ccccc1 | 1.99 |
| CC(=O)SCC[N+](C)(C)C | 2.3 |
| COc1cccc(C(=O)NCCN2CCN(c3ccc(Cl)cc3)CC2)c1 | 1.92 |
| OCC1NCC(O)C(O)C1O (configuration not stated) | 1.34 |
| C=C/C(C)=C/[C@@]1(C)SC(=O)C(C)=C1O | 1.19 |
| CCCOC(=O)c1c(-c2ccccc2)nc(CC)c(C(=O)SCC)c1CCC | 0.935 |
| Oc1ccc(C2CNCc3sccc32)cc1O (configuration not stated) | 1.38 |
| Nc1ncnc2c1nc(Sc1ccc(Cl)cc1)n2C1OC2COP(=O)(O)O[C@@H]2[C@@H]1O (some centres not stated) | 1.25 |
| O=C(O)CCC(C(=O)O)N1C(=O)c2ccccc2C1=O (configuration not stated) | 0.915 |
| Nc1ncnc2c1nc(Br)n2C1OC2COP(=O)(O)O[C@@H]2C1O (some centres not stated) | 1.6 |
| Nc1nc(Nc2ccccc2)nc2c1ncn2[C@@H]1O[C@H](CO)[C@H](O)C1O (some centres not stated) | 1.23 |
| COc1ccc(NC(=O)/C=C/c2ccc(Cl)cc2)cc1 | 0.89 |
| C=CCn1c(=O)c2c(nc(-c3ccc(S(=O)(=O)O)cc3)n2C)n(C)c1=O | 2.49 |
| N[C@H](CO)C(=O)O | 2.63 |
| N#Cc1cc([N+](=O)[O-])c2sc(C(N)=O)[n+]([O-])c2c1 | 1.61 |
